# Legend:
# Assay in all cases: DAPPL (digital affinity profiling via proximity ligation, sequencing); 10 mM Tris-HCl pH 7.5, 50 mM NaCl, 1 mM DTT, 4% glycerol, room temperature, 30 min; GST-TFs on glutathione beads, 16-mer random dsDNA library, 0.1% formaldehyde crosslink after washing; high values mean tight binding
# FLI1 = target: T1, FLI1 (Homo sapiens, UniProt Q01543 1-452); settings: protein: recombinant; tags: N-terminal GST; dsDNA, one strand shown
# T1 sequence: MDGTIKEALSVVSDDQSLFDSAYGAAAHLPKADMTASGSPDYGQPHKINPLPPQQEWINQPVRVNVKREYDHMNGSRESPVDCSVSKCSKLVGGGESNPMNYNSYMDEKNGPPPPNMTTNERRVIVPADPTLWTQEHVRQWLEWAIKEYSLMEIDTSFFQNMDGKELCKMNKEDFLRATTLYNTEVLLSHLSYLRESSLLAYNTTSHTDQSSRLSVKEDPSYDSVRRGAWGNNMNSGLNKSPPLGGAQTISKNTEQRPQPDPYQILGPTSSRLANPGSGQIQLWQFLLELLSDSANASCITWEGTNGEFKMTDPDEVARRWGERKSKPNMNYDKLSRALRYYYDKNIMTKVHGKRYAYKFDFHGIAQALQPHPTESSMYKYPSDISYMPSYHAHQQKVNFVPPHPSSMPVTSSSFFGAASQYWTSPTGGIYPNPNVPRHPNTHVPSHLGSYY
# Method in brief: (§1)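 Each value of binding signal is a hexamer's read frequency for a factor divided by the same hexamer's frequency in the tag-only sample. Barcoded, bead-captured GST fusions of human transcription factors made in yeast were pooled with that sample and incubated with 200 nmole of a random double-stranded 16-mer DNA library in Tris/NaCl/DTT/glycerol buffer at room temperature for 30 min. Washing, 0.1% formaldehyde crosslinking, proximity ligation, PCR and Illumina NextSeq500 sequencing followed.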
# ELK1 = target: T2, ELK1 (Homo sapiens, UniProt P19419 1-428); settings: protein: recombinant; tags: N-terminal GST; dsDNA, one strand shown
# T2 sequence: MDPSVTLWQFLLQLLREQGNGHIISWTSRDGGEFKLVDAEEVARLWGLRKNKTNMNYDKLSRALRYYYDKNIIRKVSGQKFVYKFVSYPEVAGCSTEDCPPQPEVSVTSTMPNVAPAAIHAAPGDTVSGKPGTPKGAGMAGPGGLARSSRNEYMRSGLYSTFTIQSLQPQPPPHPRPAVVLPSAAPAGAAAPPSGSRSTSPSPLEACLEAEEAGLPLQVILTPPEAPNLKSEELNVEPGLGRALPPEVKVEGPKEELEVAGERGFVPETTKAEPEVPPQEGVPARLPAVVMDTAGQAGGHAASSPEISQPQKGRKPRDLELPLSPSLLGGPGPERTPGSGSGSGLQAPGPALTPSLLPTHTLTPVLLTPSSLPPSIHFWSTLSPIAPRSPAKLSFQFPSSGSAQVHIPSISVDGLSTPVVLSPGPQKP
# Method in brief: as §1
# GABPA = target: T3, GABPA (Homo sapiens, UniProt Q06546 1-454); settings: protein: recombinant; tags: N-terminal GST; dsDNA, one strand shown
# T3 sequence: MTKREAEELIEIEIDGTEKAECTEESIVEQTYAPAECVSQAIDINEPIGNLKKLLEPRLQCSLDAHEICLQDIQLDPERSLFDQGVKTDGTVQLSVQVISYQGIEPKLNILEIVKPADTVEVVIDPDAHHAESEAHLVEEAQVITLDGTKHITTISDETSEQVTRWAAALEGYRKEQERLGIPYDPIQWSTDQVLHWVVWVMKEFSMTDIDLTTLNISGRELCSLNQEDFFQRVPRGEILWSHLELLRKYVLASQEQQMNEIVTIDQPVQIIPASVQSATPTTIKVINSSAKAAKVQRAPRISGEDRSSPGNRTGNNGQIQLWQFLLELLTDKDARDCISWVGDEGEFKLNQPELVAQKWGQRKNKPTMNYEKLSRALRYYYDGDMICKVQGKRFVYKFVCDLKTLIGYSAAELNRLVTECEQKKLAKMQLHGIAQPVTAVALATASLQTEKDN
# Method in brief: as §1
# ERG = target: T4, ERG (Homo sapiens, UniProt P11308 1-479); settings: protein: recombinant; tags: N-terminal GST; dsDNA, one strand shown
# T4 sequence: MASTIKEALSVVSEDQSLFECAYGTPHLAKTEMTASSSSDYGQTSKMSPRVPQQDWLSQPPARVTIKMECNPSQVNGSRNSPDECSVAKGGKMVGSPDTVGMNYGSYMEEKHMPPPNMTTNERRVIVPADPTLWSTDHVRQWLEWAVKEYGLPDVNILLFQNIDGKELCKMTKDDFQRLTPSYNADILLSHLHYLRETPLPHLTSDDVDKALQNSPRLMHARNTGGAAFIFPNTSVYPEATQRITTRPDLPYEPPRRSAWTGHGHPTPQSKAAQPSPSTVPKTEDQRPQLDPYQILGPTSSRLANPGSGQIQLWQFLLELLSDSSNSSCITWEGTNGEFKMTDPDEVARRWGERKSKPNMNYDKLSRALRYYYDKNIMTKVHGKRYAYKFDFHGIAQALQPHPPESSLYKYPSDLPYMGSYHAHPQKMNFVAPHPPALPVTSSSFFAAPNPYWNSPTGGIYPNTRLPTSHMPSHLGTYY
# Method in brief: as §1
# ELF1 = ELF1 (Homo sapiens, UniProt P32519 1-619); settings: protein: recombinant; tags: N-terminal GST; dsDNA, one strand shown
# Sequence of ELF1 (P32519 whole entry): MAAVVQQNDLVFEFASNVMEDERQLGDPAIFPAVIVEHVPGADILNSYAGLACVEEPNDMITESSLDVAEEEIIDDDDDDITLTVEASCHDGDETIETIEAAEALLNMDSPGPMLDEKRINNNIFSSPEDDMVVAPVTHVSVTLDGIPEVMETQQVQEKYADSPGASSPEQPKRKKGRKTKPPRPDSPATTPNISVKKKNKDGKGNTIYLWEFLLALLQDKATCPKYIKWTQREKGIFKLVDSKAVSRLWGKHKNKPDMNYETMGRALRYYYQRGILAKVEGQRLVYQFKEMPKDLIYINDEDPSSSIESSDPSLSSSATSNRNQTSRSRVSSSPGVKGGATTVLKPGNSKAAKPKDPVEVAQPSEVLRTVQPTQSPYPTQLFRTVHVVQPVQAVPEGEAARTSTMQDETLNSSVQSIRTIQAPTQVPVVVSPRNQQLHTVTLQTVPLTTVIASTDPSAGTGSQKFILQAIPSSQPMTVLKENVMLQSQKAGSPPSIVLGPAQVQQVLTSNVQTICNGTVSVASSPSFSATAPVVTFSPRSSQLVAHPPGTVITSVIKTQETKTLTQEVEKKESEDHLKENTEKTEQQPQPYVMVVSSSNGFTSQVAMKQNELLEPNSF
# Method in brief: as §1
# EHF = target: T5, EHF (Homo sapiens, UniProt Q9NZC4 1-300); settings: protein: recombinant; tags: N-terminal GST; dsDNA, one strand shown
# T5 sequence: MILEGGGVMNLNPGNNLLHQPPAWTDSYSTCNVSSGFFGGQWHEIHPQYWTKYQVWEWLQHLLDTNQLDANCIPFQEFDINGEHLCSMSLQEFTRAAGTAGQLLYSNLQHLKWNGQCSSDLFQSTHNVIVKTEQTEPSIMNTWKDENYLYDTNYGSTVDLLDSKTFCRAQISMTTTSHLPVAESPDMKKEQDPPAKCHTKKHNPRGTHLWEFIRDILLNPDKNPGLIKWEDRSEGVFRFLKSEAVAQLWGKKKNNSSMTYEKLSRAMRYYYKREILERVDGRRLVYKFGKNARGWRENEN
# Method in brief: as §1
# SPI1 = SPI1 (Homo sapiens, UniProt P17947 1-270); settings: protein: recombinant; tags: N-terminal GST; dsDNA, one strand shown
# Method in brief: as §1
# SPIB = SPIB (Homo sapiens, UniProt Q01892 1-262); settings: protein: recombinant; tags: N-terminal GST; dsDNA, one strand shown
# Sequence of SPIB (Q01892 whole entry): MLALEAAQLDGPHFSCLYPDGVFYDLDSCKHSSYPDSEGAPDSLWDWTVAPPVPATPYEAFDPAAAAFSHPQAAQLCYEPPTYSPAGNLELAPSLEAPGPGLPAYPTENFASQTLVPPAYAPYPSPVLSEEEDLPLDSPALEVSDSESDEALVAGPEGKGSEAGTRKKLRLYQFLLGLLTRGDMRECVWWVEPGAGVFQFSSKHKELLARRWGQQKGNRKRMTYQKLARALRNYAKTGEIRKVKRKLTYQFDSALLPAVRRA
# Method in brief: as §1
# ELK3 = target: T6, ELK3 (Homo sapiens, UniProt P41970 1-407); settings: protein: recombinant; tags: N-terminal GST; dsDNA, one strand shown
# T6 sequence: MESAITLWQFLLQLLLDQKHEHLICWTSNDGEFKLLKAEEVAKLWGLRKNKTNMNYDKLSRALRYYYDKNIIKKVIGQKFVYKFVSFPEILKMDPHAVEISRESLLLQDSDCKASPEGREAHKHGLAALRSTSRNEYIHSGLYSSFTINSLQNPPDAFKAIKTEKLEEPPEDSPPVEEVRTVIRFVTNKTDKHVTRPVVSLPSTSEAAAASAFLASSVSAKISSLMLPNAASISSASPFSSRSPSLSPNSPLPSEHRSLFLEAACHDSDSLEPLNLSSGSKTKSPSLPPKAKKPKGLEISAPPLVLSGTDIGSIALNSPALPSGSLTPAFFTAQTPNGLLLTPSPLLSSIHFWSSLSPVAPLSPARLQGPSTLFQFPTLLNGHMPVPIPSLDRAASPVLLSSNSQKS
# Method in brief: as §1
# FEV = target: T7, FEV (Homo sapiens, UniProt Q99581 1-238); settings: protein: recombinant; tags: N-terminal GST; dsDNA, one strand shown
# T7 sequence: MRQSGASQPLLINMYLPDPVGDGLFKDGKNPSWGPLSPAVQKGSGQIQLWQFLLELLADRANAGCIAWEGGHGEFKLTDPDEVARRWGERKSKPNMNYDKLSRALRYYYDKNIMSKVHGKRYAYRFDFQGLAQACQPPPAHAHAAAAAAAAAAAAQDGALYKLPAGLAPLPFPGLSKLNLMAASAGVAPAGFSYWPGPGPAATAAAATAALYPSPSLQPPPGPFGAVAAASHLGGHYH
# Method in brief: as §1
# ETV5 = ETV5 (Homo sapiens, UniProt P41161 1-510); settings: protein: recombinant; tags: N-terminal GST; dsDNA, one strand shown
# Sequence of ETV5 (P41161 whole entry): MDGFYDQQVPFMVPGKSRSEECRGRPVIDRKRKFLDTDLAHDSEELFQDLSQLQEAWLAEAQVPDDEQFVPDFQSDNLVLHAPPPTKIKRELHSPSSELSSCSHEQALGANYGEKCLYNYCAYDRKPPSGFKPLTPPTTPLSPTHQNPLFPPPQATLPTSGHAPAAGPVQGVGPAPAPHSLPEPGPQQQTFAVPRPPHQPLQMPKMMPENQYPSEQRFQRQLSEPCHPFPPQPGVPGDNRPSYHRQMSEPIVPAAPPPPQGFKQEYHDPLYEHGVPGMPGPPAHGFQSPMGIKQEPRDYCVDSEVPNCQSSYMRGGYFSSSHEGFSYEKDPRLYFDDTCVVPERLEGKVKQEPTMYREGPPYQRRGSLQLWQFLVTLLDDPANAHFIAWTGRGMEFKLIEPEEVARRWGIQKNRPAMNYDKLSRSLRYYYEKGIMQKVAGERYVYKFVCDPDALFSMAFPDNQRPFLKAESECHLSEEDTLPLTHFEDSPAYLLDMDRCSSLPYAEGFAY
# Method in brief: as §1
# HSF1 = HSF1 (Homo sapiens, UniProt Q00613 1-529); settings: protein: recombinant; tags: N-terminal GST; chain copies: 3; dsDNA, one strand shown
# Sequence of HSF1 (Q00613 whole entry): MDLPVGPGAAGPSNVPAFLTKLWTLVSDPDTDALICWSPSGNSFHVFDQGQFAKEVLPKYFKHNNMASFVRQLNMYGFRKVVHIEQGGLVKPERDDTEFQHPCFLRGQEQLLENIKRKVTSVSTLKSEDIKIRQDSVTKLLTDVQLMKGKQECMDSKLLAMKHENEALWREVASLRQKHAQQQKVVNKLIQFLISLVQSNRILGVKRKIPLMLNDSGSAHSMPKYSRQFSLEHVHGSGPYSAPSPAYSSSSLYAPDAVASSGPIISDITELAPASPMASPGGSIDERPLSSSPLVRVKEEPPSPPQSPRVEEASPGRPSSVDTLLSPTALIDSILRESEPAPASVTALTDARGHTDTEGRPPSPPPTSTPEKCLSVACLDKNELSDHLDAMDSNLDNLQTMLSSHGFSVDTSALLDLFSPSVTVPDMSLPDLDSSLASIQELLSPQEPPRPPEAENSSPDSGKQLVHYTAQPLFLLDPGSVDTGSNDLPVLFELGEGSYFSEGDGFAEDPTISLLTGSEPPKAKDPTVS
# Method in brief: as §1
# SPIC = target: T8, SPIC (Homo sapiens, UniProt Q8N5J4 1-248); settings: protein: recombinant; tags: N-terminal GST; dsDNA, one strand shown
# T8 sequence: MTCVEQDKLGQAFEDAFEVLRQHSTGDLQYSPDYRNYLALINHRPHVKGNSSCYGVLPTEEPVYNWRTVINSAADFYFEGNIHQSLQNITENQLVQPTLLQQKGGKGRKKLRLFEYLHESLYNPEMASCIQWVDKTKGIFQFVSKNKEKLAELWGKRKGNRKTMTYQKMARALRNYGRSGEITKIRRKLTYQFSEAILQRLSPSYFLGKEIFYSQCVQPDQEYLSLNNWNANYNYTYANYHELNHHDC
# Method in brief: as §1
# ELF4 = ELF4 (Homo sapiens, UniProt Q99607 1-663); settings: protein: recombinant; tags: N-terminal GST; dsDNA, one strand shown
# Sequence of ELF4 (Q99607 whole entry): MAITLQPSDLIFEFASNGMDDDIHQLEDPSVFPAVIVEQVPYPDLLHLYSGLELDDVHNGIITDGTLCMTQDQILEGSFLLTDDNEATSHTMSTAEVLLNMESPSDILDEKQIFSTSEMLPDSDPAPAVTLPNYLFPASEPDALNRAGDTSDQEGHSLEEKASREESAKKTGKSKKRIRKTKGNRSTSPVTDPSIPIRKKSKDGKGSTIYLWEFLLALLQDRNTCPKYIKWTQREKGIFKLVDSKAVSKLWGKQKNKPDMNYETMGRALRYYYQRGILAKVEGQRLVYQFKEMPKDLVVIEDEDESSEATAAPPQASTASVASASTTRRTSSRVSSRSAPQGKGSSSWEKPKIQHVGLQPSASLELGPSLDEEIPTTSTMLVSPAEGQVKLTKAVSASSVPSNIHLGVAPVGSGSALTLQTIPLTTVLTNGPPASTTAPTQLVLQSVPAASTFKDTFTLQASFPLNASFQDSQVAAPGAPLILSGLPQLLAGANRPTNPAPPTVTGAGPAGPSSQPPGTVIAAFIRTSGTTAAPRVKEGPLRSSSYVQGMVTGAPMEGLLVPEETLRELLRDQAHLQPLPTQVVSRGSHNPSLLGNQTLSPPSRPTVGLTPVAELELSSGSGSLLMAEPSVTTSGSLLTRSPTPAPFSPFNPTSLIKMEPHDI
# Method in brief: as §1
# ELK4 = target: T9, ELK4 (Homo sapiens, UniProt P28324-2 1-405); settings: protein: recombinant; tags: N-terminal GST; dsDNA, one strand shown
# T9 sequence: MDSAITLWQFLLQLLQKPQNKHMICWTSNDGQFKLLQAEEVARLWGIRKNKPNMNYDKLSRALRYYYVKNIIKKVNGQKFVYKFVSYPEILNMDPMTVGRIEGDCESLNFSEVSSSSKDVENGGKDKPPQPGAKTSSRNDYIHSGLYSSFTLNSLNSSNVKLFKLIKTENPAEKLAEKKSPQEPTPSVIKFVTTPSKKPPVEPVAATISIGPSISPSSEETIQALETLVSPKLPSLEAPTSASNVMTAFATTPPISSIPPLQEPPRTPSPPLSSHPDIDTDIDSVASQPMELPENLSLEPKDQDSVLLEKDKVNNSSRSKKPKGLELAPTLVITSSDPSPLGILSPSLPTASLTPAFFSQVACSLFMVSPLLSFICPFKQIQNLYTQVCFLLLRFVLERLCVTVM
# Method in brief: as §1
# ETV2 = target: T10, ETV2 (Homo sapiens, UniProt O00321 1-342); settings: protein: recombinant; tags: N-terminal GST; dsDNA, one strand shown
# T10 sequence: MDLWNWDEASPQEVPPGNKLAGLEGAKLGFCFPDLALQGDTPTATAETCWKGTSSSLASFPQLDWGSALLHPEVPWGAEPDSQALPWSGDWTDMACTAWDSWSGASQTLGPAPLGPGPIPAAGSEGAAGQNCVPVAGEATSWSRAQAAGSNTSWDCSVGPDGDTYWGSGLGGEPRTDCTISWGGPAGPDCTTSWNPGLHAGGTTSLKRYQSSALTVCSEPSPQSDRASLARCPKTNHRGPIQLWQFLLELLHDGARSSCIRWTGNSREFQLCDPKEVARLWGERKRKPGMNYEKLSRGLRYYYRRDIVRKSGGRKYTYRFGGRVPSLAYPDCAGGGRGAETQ
# Method in brief: as §1
# ELF3 = target: T11, ELF3 (Homo sapiens, UniProt P78545 1-371); settings: protein: recombinant; tags: N-terminal GST; dsDNA, one strand shown
# T11 sequence: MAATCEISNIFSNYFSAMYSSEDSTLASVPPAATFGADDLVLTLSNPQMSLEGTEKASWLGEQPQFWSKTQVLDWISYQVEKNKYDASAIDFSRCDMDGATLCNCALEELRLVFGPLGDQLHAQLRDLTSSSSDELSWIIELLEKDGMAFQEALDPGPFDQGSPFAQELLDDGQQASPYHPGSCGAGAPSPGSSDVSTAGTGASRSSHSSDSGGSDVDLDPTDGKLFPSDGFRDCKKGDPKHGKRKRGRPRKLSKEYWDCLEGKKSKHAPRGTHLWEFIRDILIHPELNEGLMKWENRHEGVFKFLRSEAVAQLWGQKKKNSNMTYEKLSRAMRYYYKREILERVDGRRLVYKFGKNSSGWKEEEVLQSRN
# Method in brief: as §1
# CRX = CRX (Homo sapiens, UniProt O43186 1-299); settings: protein: recombinant; tags: N-terminal GST; dsDNA, one strand shown
# Sequence of CRX (O43186 whole entry): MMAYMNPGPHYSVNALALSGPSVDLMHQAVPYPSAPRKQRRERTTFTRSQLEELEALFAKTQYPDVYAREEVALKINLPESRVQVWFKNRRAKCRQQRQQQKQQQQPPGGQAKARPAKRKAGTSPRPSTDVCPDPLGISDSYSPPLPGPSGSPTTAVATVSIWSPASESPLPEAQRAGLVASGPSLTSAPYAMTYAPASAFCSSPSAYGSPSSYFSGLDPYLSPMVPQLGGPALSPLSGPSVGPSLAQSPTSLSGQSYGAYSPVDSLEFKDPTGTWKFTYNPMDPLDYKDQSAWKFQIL
# Method in brief: as §1
# ETV1 = ETV1 (Homo sapiens, UniProt P50549 1-477); settings: protein: recombinant; tags: N-terminal GST; dsDNA, one strand shown
# Sequence of ETV1 (P50549 whole entry): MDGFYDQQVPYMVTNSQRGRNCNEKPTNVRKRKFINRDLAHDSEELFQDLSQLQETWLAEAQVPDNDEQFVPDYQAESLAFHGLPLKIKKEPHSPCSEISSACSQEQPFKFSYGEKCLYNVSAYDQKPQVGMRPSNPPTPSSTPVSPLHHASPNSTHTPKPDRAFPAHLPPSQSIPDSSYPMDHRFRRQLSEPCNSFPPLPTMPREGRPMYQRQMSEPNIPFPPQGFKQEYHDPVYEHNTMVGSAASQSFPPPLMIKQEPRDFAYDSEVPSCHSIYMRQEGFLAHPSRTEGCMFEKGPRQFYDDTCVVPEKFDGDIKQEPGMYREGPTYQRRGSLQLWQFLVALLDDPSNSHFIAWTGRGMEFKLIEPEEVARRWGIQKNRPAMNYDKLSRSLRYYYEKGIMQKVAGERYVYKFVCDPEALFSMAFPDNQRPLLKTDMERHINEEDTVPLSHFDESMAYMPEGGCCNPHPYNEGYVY
# Method in brief: as §1
sequence,measurement,setting,value
GATTCC,binding signal,FLI1,"1.19 fold enrichment (6-mer frequency, TF over GST control)"
same,binding signal,ELK1,"1.05 fold enrichment (6-mer frequency, TF over GST control)"
same,binding signal,GABPA,"1.08 fold enrichment (6-mer frequency, TF over GST control)"
same,binding signal,ERG,"1.2 fold enrichment (6-mer frequency, TF over GST control)"
same,binding signal,ELF1,"1.18 fold enrichment (6-mer frequency, TF over GST control)"
same,binding signal,EHF,"1.15 fold enrichment (6-mer frequency, TF over GST control)"
same,binding signal,SPI1,"1.14 fold enrichment (6-mer frequency, TF over GST control)"
same,binding signal,SPIB,"1.16 fold enrichment (6-mer frequency, TF over GST control)"
same,binding signal,ELK3,"1.17 fold enrichment (6-mer frequency, TF over GST control)"
same,binding signal,FEV,"1.09 fold enrichment (6-mer frequency, TF over GST control)"
same,binding signal,ETV5,"1.21 fold enrichment (6-mer frequency, TF over GST control)"
same,binding signal,HSF1,"1.34 fold enrichment (6-mer frequency, TF over GST control)"
same,binding signal,SPIC,"1.18 fold enrichment (6-mer frequency, TF over GST control)"
same,binding signal,ELF4,"1.19 fold enrichment (6-mer frequency, TF over GST control)"
same,binding signal,ELK4,"1.13 fold enrichment (6-mer frequency, TF over GST control)"
same,binding signal,ETV2,"1.13 fold enrichment (6-mer frequency, TF over GST control)"
same,binding signal,ELF3,"1.09 fold enrichment (6-mer frequency, TF over GST control)"
same,binding signal,CRX,"1.15 fold enrichment (6-mer frequency, TF over GST control)"
same,binding signal,ETV1,"1.21 fold enrichment (6-mer frequency, TF over GST control)"
